Inconclusive results are not listed. Active and inactive are the calls of the source. Rule for the calls: active = hit-call score of the fitted dose curve at least 0.9, where 1 is the maximum; inconclusive = response in the unintended direction; inactive = score below 0.9.
These compounds were tested against Estrogen receptor (Homo sapiens) (UniProt P03372) (assay: CCTE_Deisenroth_AIME_384WELL_LUC_Active: CCTE's 384-well Estrogen Receptor Transactivation Assay with AIME metabolic competence (ERTA luciferase; metabolism positive), Deisenroth Lab (AID 2284030)).
Chain of Estrogen receptor (Homo sapiens) (P03372 whole entry, looked up): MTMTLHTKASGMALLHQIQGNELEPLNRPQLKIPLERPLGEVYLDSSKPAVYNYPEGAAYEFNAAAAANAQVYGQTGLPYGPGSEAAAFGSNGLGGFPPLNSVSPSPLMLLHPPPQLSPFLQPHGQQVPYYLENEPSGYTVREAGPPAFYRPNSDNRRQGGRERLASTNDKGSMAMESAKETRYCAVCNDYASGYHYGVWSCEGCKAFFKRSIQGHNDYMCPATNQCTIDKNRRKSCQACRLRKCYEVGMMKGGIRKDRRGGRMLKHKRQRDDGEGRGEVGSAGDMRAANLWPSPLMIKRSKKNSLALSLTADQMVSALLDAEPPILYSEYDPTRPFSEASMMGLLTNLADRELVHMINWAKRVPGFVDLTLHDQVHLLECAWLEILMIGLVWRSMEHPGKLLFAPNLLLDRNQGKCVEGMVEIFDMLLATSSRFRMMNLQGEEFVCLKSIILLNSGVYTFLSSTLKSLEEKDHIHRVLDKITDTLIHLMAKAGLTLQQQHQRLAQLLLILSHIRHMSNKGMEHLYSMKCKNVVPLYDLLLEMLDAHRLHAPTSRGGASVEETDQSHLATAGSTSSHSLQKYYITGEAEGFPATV
Description: CCTE_Deisenroth_AIME_384WELL (AIME metabolism assay) is a cell-based, single-readout assay that uses VM7Luc4E2, a human mammary gland/breast cell line, with measurements taken at 24 hour after chemical dosing in a 384-well plate.CCTE_Deisenroth_AIME_384WELL_LUC_Active is one of four assay components measured or calculated from the CCTE_Deisenroth_AIME_384WELL assay. It is designed to make measurements of luciferase induction, a form of inducible reporter, as detected with bioluminescence signals by luciferase-coupled ATP quantitation technology.CCTE_Deisenroth_AIME_384WELL_LUC_Active is a component of the CCTE_Deisenroth_AIME_384WELL assay that measures the effect of retroftting the VM7Luc ERTA assay with the Alginate Immobolization of Metabolic Enzymes (AIME) metabolism method. AIME is optimized to impart phase I hepatic metabolism using phenobarbital/beta-naphthoflavone induced hepatic S9 from male Sprague Dawley rats. Parent chemicals are incubated for 2 hours in the AIME assay prior to transfer to the VM7Luc ERTA assay plate. […] This endpoint evaluates reporter induction in metabolism positive mode. Using a type of inducible reporter in VM7Luc cells, gain-of-signal activity can be used to understand changes in the reporter gene as they relate to xenobiotic metabolism and the gene ESR1. This assay endpoint, CCTE_Deisenroth_AIME_384WELL_LUC_Active, was analyzed in the positive analysis fitting direction relative to 17beta-estradiol as the positive control in the ERTA assay. To generalize the intended target to other relatable targets, this assay endpoint is annotated to the nuclear receptor intended target family, where the subfamily is steroidal.
The AIME procedure consists of a preparative "pre-stamping" step using a barium chloride/poly-L-lysine (PLL) solution followed by "stamping" the lid in alginate-hepatic S9 (metabolism positive) or alginate-water (metabolism negative) to form microspheres. Once stamping is completed, the AIME lids are placed in duplicate microplates (metabolism positive or negative) containing chemical solutions and incubated for two hours to facilitate metabolic reactions. The conditioned medium, containing parent chemical or metabolites, is then transferred to the cell-based VM7Luc Estrogen Receptor Transactivation Assay (ERTA) for 24 hours. A typical experimental design tests a 10-point concentration series (0.002 - 200 uM) for 8 compounds (96-well format)1 or 32 compounds (384-well format)2 in single technical replicate. AIME assay controls include trans-stilbene (bioactivated control) and ethylparaben (bioinactivated control). ERTA assay plate controls include 17-beta estradiol (positive control) and DMSO (solvent control). Experiments typically comprise a minimum of four experimental replicates (n=4).

AC50, active:
Nc1ccc(Nc2ccccc2)cc1 114 µM

outcome, inactive:
O=C(O)c1cccc(Oc2ccccc2)c1, COc1cccc(-c2ccc(/C=C\CN3CCCCCC3)cc2Cl)c1, CC(C)CCO, COc1ccc2sc(C(=O)Nc3nnn[nH]3)c(OC(C)C)c2c1, O=c1n(CC2CO2)c(=O)n(CC2CO2)c(=O)n1CC1CO1 (configuration not stated), C=CC(=C)CCC=C(C)C, CCCC(=O)OCC, Cc1ccc(N)cc1O, O=c1[nH]c2ccc(S(=O)CCN3CCC(Cc4ccc(F)cc4)CC3)cc2o1 (configuration not stated), Cn1c(=O)cc(Oc2ccc(F)cc2F)c2cnc(NCC(C)(C)O)nc21, CCCCCCCCO

Reference: PubChem BioAssay (EPA / NIEHS)
